# Results from PubChem BioAssay (EPA / NIEHS).
# Results filed as inconclusive are left out. The source made the active and inactive calls. The calls were made as follows: active = hit-call score of the fitted dose curve at least 0.9, where 1 is the maximum; inconclusive = response in the unintended direction; inactive = score below 0.9.
# How the values were obtained:
# [1] = NVS_IC_rCaDHPRCh_L: NovaScreen (NVS) Ion Channel Assay for rat Calcium Channel, Type L, Dihydropyridine Site (CaDHPRCh_L) (AID 2283320)
# Outline: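 Radioligand binding to dihydropyridine site on rat cortical membranes, filter-based scintillation counting, 1 h after dosing. Screened in duplicate at 25 uM; actives rerun in concentration-response up to 50 uM. Loss of signal versus DMSO baseline.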
# [2] = molecular target: Sodium channel protein type 1 subunit alpha (Rattus norvegicus) (UniProt P04774); assay: NVS_IC_rNaCh_site2: NovaScreen (NVS) Ion Channel Assay for rat Sodium Channel, Site 2 (NaCh) (AID 2283322);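 also: hit means loss of radioligand binding signal relative to DMSO so AC50 marks displacement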
# Outline: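 Membranes: rat forebrain. Format: competitive radioligand displacement, filter separation, scintillation readout, 1 h exposure. Primary screen in duplicate at 25 uM; actives retested in concentration series.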
# [3] = molecular target: human Peripheral-type Benzodiazepine Receptor (PBR), TSPO (gene 706) (UniProt P30536); assay: NVS_MP_hPBR: NovaScreen (NVS) Membrane Protein Assay for human Peripheral-type Benzodiazepine Receptor (PBR) (AID 2283331);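 also: hits reduce radioligand binding relative to DMSO baseline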
# Outline: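 Radioligand displacement on human colonic cell membranes, 1 h incubation; bound radioactivity by filtration and scintillation counting. Primary screen in duplicate at 25 uM single concentration, actives followed up in concentration series; loss of binding versus DMSO.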
# [4] = molecular target: rat Peripheral-type Benzodiazepine Receptor (PBR), Tspo (gene 24230) (UniProt P16257); assay: NVS_MP_rPBR: NovaScreen (NVS) Membrane Protein Assay for rat Peripheral-type Benzodiazepine Receptor (PBR) (AID 2283335)
# Outline: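 Rat kidney membranes; radioligand binding with displacement, filter-based scintillation counting, 1 h incubation. Primary screen in duplicate at 25 uM, actives followed in concentration series; loss of binding vs DMSO.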
# [5] = molecular target: rat Opioid Receptor, Non-selective Binding, Oprm1 (gene 25601) (UniProt P33535); assay: NVS_GPCR_rOpiate_NonSelective: NovaScreen (NVS) G Protein-Coupled Receptor Assay for rat Opioid Receptor, Non-selective Binding (AID 2283318)
# Outline: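 Rat forebrain membranes, cell-free radioligand binding with filter-based scintillation counting, read 1.5 h after dosing. Primary screen in duplicate at 25 uM; actives retested in concentration series. Loss of signal versus DMSO baseline scored.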
# [6] = NVS_IC_rCaBTZCHL: NovaScreen (NVS) Ion Channel Assay for Calcium Channel, Type L, Benzothiazepine Site (CaBTZCHL) (AID 2283337)
# Outline: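 Scintillation counting of filter-bound radioligand gave the read-out, with reduced binding versus DMSO scored as activity. Membranes came from rat cortex and were read 1.5 h after compound addition. Chemicals were screened first in duplicate at 25 uM.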
# [7] = molecular target: human Androgen Receptor (AR), AR (gene 367) (UniProt P10275); assay: NVS_NR_hAR: NovaScreen (NVS) Nuclear Receptor Binding Assay for human Androgen Receptor (AR) (AID 2283332)
# Outline: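 LnCAP cell-free extract; radioligand displacement read by scintillation counting after 20 h. Primary screen single concentration 25 uM in duplicate, actives then run as concentration series; loss-of-signal fitted relative to DMSO baseline.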
# [8] = molecular target: rat Gamma-Aminobutyric Acid Type A Receptor, Non-Selective (GABAR-NonSelective), Gabra1 (gene 29705) (UniProt P62813); assay: NVS_LGIC_rGABAR_NonSelective: NovaScreen (NVS) Ligand-Gated Ion Channel Assay for rat Gamma-Aminobutyric Acid Type A Receptor, Non-Selective (GABAR-NonSelective) (AID 2283326)
# Outline: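 Radioligand displacement on rat whole-brain extract, 1 h, filter scintillation readout; signal loss fitted versus DMSO. Primary screen in duplicate at 25 uM; hits (e.g. ≥30% inhibition) retested in concentration-response up to 50 uM.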
# [9] = molecular target: Voltage-gated inwardly rectifying potassium channel KCNH2 (Homo sapiens) (UniProt Q12809); assay: NVS_IC_hKhERGCh: NovaScreen (NVS) Ion Channel Assay for human Potassium Channel ERG (KhERGCh) (AID 2283333)
# Outline: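 Cell-free radioligand competition binding on hERG protein extracted from CHO cells, read by filter-based scintillation counting 0.75 h after dosing. Primary screen at 25 uM in duplicate, actives followed in concentration series. Signal loss fitted versus DMSO.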
# [10] = molecular target: human Serotonin, 5-Hydroxytryptamine Receptor 3 (5HT3), HTR3A (gene 3359) (UniProt P46098); assay: NVS_LGIC_h5HT3: NovaScreen (NVS) Ligand-Gated Ion Channel Assay for human Serotonin, 5-Hydroxytryptamine Receptor 3 (5HT3) (AID 2283325)
# Outline: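 Radioligand displacement binding to human 5-HT3 from HEK293 membranes, read by filter-based scintillation counting after 1 h. Screen at 25 uM in duplicate; chemicals passing threshold were retested in concentration-response up to 50 uM.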
# [11] = molecular target: rat Thyrotropin Releasing Hormone Receptor (TRH), Trhr (gene 25570) (UniProt Q01717); assay: NVS_GPCR_rTRH: NovaScreen (NVS) G Protein-Coupled Receptor Assay for rat Thyrotropin Releasing Hormone Receptor (TRH) (AID 2283329);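 also: hit means lower bound tracer signal versus DMSO baseline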
# Outline: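 Competitive radioligand binding on rat forebrain membrane preparations, with filtration and scintillation readout after 4 h. Primary testing in duplicate at 25 uM; actives confirmed in concentration-response. DMSO defined baseline.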
# [12] = molecular target: bovine Gamma-Aminobutyric Acid Type A Receptor Agonist (GABAR Agonist), GABRA1 (gene 780973) (UniProt P08219); assay: NVS_LGIC_bGABAR_Agonist: NovaScreen (NVS) Ligand-Gated Ion Channel Assay for bovine Gamma-Aminobutyric Acid Type A Receptor Agonist (GABAR Agonist) (AID 2283338)
# Outline: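 Radioligand binding to bovine cerebellar membranes in agonist format, read by filter-based scintillation counting after 1 h. Primary screen in duplicate at 25 uM, with actives followed in concentration series. Gain of signal versus DMSO.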
# NCBI gene 24521 = assay: NVS_IC_rKATPCh: NovaScreen (NVS) Ion Channel Assay for rat Potassium Channel, ATP-Sensitive (KATPCh) (AID 2283319)
# Outline: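 Rat cortical membranes; radioligand binding at ATP-sensitive K channel site, filter-based scintillation counting 2 h after dosing. Single-point duplicate screen at 25 uM, hits rerun in concentration-response up to 50 uM; loss of signal versus DMSO.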
# [13] = molecular target: rat Glutamate, MK-801 Agonist Site (GluNMDA_MK801), Grin1 (gene 24408) (UniProt P35439); assay: NVS_LGIC_rGluNMDA_MK801_Agonist: NovaScreen (NVS) Ligand-Gated Ion Channel Assay for rat Glutamate, MK-801 Agonist Site (GluNMDA_MK801) (AID 2283340)
# Outline: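 Radioligand binding at MK-801 site in rat forebrain membranes, 1.5 h incubation, filter-based scintillation counting. Initially 25 uM in duplicate; actives then run in concentration-response up to 50 uM, fitted for gain of signal versus DMSO.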
# [14] = molecular target: rat Vasopressin 1 Receptor (V1), Avpr1a (gene 25107) (UniProt P30560); assay: NVS_GPCR_rV1: NovaScreen (NVS) G Protein-Coupled Receptor Assay for rat Vasopressin 1 Receptor (V1) (AID 2283316)
# Outline: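 Radioligand binding on rat liver membranes, 1.5 h incubation, filter-based scintillation counting. Single 25 uM screen in duplicate; chemicals meeting threshold (e.g. 30% inhibition) run in concentration-response up to 50 uM.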
# [15] = molecular target: rat Glutamate, NMDA Agonist Site (GluNMDA), Grin1 (gene 24408) (UniProt P35439); assay: NVS_LGIC_rGluNMDA_Agonist: NovaScreen (NVS) Ligand-Gated Ion Channel Assay for rat Glutamate, NMDA Agonist Site (GluNMDA) (AID 2283327)
# Outline: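 Rat forebrain membranes, radioligand binding in the agonist-site protocol; 1 h after dosing; filter-based scintillation counting. Single-concentration duplicate screen at 25 uM, then concentration-response up to 50 uM for actives; gain-of-signal vs DMSO.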
# Chain of rat Peripheral-type Benzodiazepine Receptor (PBR), Tspo (gene 24230) (P16257 whole entry, looked up): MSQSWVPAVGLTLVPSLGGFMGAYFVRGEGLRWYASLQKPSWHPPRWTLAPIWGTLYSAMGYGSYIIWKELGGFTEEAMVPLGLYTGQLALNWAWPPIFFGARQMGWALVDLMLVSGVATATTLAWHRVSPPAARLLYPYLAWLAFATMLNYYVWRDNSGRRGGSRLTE
# Chain of human Peripheral-type Benzodiazepine Receptor (PBR), TSPO (gene 706) (P30536 whole entry, looked up): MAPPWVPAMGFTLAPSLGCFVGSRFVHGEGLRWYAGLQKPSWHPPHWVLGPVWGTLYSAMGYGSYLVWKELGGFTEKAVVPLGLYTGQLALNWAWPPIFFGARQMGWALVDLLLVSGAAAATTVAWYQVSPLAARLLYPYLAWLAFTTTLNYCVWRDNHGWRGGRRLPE
# Chain of rat Opioid Receptor, Non-selective Binding, Oprm1 (gene 25601) (P33535 whole entry, looked up): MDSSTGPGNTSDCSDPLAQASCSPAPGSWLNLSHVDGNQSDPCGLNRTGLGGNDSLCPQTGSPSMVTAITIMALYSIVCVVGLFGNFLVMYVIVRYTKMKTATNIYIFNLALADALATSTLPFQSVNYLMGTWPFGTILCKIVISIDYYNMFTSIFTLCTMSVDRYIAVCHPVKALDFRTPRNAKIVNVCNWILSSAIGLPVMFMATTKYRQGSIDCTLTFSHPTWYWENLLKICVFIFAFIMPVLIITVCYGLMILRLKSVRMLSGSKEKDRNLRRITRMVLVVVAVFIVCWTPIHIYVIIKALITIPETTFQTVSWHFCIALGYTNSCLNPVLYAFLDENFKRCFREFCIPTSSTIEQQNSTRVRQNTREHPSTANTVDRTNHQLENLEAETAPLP
# Chain of human Serotonin, 5-Hydroxytryptamine Receptor 3 (5HT3), HTR3A (gene 3359) (P46098 whole entry, looked up): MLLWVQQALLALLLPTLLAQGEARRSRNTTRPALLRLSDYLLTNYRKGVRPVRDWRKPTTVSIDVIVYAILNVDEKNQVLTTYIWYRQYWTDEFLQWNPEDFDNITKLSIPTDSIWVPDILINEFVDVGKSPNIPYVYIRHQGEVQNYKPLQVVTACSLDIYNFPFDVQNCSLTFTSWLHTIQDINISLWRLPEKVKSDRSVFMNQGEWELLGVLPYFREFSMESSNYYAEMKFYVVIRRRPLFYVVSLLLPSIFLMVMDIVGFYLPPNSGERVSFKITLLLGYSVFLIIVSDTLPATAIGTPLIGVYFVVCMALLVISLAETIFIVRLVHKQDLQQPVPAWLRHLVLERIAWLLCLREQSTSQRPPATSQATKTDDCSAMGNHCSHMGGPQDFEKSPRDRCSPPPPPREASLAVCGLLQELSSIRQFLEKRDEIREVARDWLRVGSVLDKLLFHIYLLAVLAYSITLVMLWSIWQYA
# Chain of Voltage-gated inwardly rectifying potassium channel KCNH2 (Homo sapiens) (Q12809 whole entry, looked up): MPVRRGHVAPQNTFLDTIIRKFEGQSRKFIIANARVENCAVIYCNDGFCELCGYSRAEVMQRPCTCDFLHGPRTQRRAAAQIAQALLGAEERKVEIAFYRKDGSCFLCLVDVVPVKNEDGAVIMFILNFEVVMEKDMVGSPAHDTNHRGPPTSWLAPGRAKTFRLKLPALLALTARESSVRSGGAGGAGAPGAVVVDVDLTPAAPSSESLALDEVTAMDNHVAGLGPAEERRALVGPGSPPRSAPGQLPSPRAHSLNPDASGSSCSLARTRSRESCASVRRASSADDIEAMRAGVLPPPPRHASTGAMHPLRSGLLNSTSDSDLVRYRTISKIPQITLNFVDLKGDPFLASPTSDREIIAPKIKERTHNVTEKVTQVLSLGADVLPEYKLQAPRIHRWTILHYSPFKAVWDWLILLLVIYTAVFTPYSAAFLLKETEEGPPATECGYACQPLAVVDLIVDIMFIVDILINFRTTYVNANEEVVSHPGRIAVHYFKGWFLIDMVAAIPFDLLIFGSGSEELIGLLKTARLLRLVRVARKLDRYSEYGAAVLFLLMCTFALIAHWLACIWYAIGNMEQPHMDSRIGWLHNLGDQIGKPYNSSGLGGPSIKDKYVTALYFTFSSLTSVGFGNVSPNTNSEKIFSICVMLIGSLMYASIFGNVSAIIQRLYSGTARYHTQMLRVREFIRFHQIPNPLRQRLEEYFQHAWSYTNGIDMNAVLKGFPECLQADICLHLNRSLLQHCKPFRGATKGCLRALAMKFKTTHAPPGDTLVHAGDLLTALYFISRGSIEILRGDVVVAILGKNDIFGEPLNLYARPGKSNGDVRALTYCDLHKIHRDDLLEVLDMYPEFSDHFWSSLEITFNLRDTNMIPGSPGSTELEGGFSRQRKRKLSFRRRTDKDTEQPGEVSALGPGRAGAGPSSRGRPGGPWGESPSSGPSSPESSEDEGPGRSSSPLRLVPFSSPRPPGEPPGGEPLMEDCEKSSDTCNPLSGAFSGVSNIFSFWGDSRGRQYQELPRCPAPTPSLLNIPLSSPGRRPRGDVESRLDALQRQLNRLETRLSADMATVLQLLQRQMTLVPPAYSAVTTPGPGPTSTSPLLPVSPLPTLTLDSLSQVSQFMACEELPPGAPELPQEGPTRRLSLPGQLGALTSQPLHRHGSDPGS
# Chain of rat Thyrotropin Releasing Hormone Receptor (TRH), Trhr (gene 25570) (Q01717 whole entry, looked up): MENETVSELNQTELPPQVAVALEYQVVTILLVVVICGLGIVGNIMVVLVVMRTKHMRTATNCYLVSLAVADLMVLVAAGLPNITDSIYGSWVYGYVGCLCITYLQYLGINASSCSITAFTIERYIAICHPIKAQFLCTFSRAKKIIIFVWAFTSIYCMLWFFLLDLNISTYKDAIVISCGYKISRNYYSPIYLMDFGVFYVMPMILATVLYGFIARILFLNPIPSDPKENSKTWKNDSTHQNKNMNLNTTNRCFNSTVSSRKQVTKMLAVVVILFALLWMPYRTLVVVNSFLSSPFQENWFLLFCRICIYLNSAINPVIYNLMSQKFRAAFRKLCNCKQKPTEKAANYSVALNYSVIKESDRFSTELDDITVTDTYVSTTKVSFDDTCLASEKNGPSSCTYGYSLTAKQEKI
# Chain of rat Vasopressin 1 Receptor (V1), Avpr1a (gene 25107) (P30560 whole entry, looked up): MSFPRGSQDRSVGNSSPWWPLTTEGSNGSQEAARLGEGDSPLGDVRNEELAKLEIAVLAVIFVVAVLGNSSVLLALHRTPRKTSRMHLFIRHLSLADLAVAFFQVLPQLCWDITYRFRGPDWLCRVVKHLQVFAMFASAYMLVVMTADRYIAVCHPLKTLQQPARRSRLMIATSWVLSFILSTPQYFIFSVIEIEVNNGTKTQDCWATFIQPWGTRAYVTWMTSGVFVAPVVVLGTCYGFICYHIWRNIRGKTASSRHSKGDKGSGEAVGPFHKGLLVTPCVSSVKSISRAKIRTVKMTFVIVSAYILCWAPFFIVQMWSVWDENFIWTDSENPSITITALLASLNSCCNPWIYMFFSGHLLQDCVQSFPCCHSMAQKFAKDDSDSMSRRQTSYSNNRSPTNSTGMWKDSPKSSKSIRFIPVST
# Chain of human Androgen Receptor (AR), AR (gene 367) (P10275 whole entry, looked up): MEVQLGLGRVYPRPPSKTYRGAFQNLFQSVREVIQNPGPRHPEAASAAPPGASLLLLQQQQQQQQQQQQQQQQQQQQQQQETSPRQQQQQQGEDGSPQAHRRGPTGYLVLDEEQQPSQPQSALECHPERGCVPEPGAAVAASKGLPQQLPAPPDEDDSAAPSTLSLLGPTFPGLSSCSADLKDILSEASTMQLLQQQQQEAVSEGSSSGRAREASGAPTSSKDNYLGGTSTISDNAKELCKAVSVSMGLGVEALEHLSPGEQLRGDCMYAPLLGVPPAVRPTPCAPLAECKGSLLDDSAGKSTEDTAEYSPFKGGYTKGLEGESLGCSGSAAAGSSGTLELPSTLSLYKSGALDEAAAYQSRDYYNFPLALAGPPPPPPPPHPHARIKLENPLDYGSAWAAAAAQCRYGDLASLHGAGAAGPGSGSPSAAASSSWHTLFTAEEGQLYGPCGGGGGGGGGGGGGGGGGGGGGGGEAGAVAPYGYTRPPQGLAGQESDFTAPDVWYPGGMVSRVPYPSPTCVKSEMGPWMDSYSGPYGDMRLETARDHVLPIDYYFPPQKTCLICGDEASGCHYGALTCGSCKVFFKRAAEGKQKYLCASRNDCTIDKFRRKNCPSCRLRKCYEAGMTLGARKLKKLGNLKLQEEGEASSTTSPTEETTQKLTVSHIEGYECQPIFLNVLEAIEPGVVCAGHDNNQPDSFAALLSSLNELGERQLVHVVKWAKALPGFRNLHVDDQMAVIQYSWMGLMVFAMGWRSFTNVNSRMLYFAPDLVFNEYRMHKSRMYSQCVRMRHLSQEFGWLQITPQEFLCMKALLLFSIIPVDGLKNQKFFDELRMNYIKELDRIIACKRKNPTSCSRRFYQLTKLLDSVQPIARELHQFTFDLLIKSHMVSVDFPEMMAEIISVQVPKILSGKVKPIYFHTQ
# Chain of bovine Gamma-Aminobutyric Acid Type A Receptor Agonist (GABAR Agonist), GABRA1 (gene 780973) (P08219 whole entry, looked up): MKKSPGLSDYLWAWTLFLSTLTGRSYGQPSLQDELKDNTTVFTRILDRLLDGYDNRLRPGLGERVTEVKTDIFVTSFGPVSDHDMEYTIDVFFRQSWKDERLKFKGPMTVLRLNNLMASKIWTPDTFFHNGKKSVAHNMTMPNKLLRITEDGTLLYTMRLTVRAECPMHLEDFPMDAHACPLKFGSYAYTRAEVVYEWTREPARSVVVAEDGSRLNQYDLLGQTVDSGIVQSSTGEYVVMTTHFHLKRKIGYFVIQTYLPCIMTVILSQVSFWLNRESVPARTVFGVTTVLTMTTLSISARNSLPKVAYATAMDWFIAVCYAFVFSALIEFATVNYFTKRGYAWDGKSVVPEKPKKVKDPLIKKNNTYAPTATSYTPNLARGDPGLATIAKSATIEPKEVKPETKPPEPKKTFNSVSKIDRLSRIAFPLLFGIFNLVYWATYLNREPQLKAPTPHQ
smiles,measurement,setting,value
O=P(OC(CCl)CCl)(OC(CCl)CCl)OC(CCl)CCl,AC50,[1],6.41 µM (active)
same,outcome,[2],inactive
same,AC50,[3],2.01 µM (active)
same,AC50,[4],2.36 µM (active)
CCCCC(CC)COC(=O)CCCCCCCCC(=O)OCC(CC)CCCC (configuration not stated),outcome,[2],inactive
CCn1nc(Cc2ccccc2)cc1C1CCN(C[C@H]2C[C@H](N(C)[C@@H](C(=O)O)C(C)C)C[C@@H]2c2cccc(F)c2)CC1,AC50,[5],4.11 µM (active)
same,AC50,[1],4.21 µM (active)
same,AC50,[2],17.4 µM (active)
same,AC50,[3],8.22 µM (active)
same,outcome,[4],inactive
same,AC50,[6],16.2 µM (active)
CCCCCCc1ccc(O)cc1O,outcome,[2],inactive
same,AC50,[7],8.25 µM (active)
CCOC(=O)c1ccc(C2CCC(NC[C@H](O)COc3ccc(O)c(NS(C)(=O)=O)c3)CC2)cc1 (some centres not stated),AC50,[1],18.4 µM (active)
same,AC50,[2],3.33 µM (active)
same,AC50,[8],4.64 µM (active)
same,AC50,[9],10.1 µM (active)
same,AC50,[6],7.7 µM (active)
Cc1[nH]cnc1C[C@H]1CCc2c(C)c3ccccc3n2C1=O,AC50,[5],9.93 µM (active)
same,AC50,[1],1.5 µM (active)
same,AC50,[2],10.4 µM (active)
same,AC50,[10],0.00204 µM (active)
same,outcome,[11],inactive
same,outcome,[3],inactive
same,AC50,[9],4.76 µM (active)
same,outcome,[6],inactive
same,AC50,[12],9.14 µM (active)
CCOc1cccc(-n2cc(C(=O)N3CCN(c4cc(C(=O)O)c5ccccc5c4)CC3)nc2-c2ccc(C)cc2)c1,AC50,NCBI gene 24521,21.2 µM (active)
same,AC50,[2],7.07 µM (active)
same,AC50,[3],3.71 µM (active)
same,AC50,[4],9.73 µM (active)
CCc1cc(SCc2sc(-c3ccc(C(F)(F)F)cc3)nc2CN2CCN(c3ccc(OC)cc3)CC2)ccc1OCC(=O)O,outcome,[5],inactive
same,AC50,NCBI gene 24521,35.9 µM (active)
same,AC50,[1],15.9 µM (active)
same,AC50,[2],25 µM (active)
same,outcome,[3],inactive
same,AC50,[4],1.81 µM (active)
same,outcome,[13],inactive
CC(C)CC(C)(O)C#CC(C)(O)CC(C)C (configuration not stated),outcome,[2],inactive
same,outcome,[9],inactive
Nc1ccc(Nc2ccccc2)cc1,AC50,[2],5.39 µM (active)
same,AC50,[3],11.2 µM (active)
same,outcome,[9],inactive
O=C(CCCCCCCCc1cccnc1)N1CCC(C=C(c2ccccc2)c2ccccc2)CC1,outcome,[14],inactive
CCOC(=O)COc1ccc2c(c1)CC(NCC(O)c1cccc(Cl)c1)CC2 (configuration not stated),outcome,[1],inactive
same,AC50,[2],6.7 µM (active)
same,AC50,[9],21.5 µM (active)
C=CCCCCCCCCC(=O)O,outcome,[10],inactive
CC(C)=CCC/C(C)=C\CO,outcome,[10],inactive
Fc1ccccc1[C@@H](F)COC1CCC(Nc2ncnc3[nH]ncc23)CC1 (some centres not stated),AC50,[15],0.616 µM (active)
same,outcome,[13],inactive
CCOC(=O)CC(CC(=O)OCC)(OC(C)=O)C(=O)OCC,outcome,[11],inactive
